An excerpt weighted towards active compounds, which were near 0.54% of everything screened.
EPAC2 agonist: EPAC2 (human) agonism; Potency, µM (titrated, usually from 154 µM), actives largely listed as activators; 360,000 tested, 0.079% active; Q8WZA2; EPAC2 activation, biochemical qHTS; response scale: 100% = 6.5 mM cAMP response; note: nearly all actives have a fitted effect of over 50% in size
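EPAC2 (100 nM) mixed with Rap1B loaded with BODIPY-GDP (250 nM) plus 50 uM unlabeled GDP; compounds pinned in, 5 min RT, then read every 5 min for 30 min (ex 480, em 540 nm). Normalized to cAMP control.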
TDP1 inh: blocks human tyrosyl-DNA phosphodiesterase 1. Potency, µM (titrated, usually from 130 µM), usual class: inhibitors. 350,000 tested, 0.28% active. recombinant TDP1, AlphaScreen DNA substrate cleavage. Q9NUW8; note: nearly all actives have a fitted effect of over 40% in size
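E. coli-derived human Tdp1, 1 nM final. Cpd preinc 15 min RT; substrate 15 nM final, 5 min RT; AS bead mix 10 ug/ml final, 10 min RT. Signal loss = tyrosine-FITC cleavage. No-enzyme wells = max signal.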
EPAC1 agonist: agonists of human EPAC1; O95398; EPAC1 agonist qHTS, biochemical assay; response scale: 100% = response to 6.5 mM cAMP; Potency, µM (series often up to 154 µM), most hits filed as activators; 360,000 tested, 0.073% active; AID 720707; note: nearly all actives have a fitted effect of over 60% in size
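EPAC1 100 nM, Rap1B–BODIPY-GDP 250 nM, unlabeled GDP 50 uM; compound titration; 5 min RT; kinetic read ex480/em540 at 5-min intervals ×30 min; data normalized to 6.5 mM cAMP agonist control.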
ERG Ets-DNA blk: inhibitors of human ERG Ets domain-DNA interaction; P11308; 370,000 tested, 0.028% active; fluorescence polarization, His-ERG Ets domain / labelled DNA; Potency, µM (top dose mostly 76.9 µM), hits mostly inhibitors; active = well fitted inhibition curve with a large enough effect in the polarisation, with a control signal flat; inconclusive = small, poorly fitted or top-dose-only effect, or effect the other way, or a change in a side signal; inactive = no such curve, though single readings can be large or run the other way; the % refers to the polarisation;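 note: polarization taken with two DNA probes labelled with fluorescein and Texas red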
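His-tagged ERG Ets domain (1 uM in the protein solution; 300mM KCl, 50mM Tris-HCl, 1mM EDTA, 1mM DTT, pH 7.5) received compound, then a probe mix of 5 nM fluorescein-DNA and 100nM Texas-615-DNA. Fluorescence polarization was read for both dyes.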
EPAC1 antagonist: blocks human EPAC1 exchange factor. 360,000 tested, 0.14% active. Potency, µM (series often up to 115 µM), most hits filed as inhibitors. AID 720709. EPAC1 GEF assay, Rap1b-BODIPY-GDP exchange fluorescence. O95398; note: nearly all actives have a fitted effect of over 50% in size
EPAC2 antag: EPAC2 (human) antagonism. Potency, µM (titrated, usually from 114 µM), usual class: inhibitors. EPAC2 GEF exchange of Rap1B-BODIPY-GDP, fluorescence. AID 720708. 360,000 tested, 0.18% active; note: nearly all actives have a fitted effect of over 45% in size
Large screens that a line does not name were inactive. Unless noted, calls come from the whole dose curve; as a rule, active = well fitted curve in the direction sought with a large enough effect; inconclusive = small, poorly fitted or top-dose-only effect, or another doubt; inactive = no such curve, though single readings can be large; an effect the other way counts as inactive or inconclusive.

O=C1CCCN2N=C(SCC(=O)Nc3nccs3)SC2=N1	TDP1 inh 44.7µM
COc1ccc(S(=O)(=O)C(C#N)c2nc3ccccc3nc2N2CCC(C)CC2)cc1 (configuration not stated)	none (no result: EPAC2 agonist, EPAC1 agonist, ERG Ets-DNA blk, EPAC1 antagonist, EPAC2 antag)
O=C(Cc1ccccc1Cl)Nc1ccc(S(=O)(=O)Nc2nccs2)cc1	EPAC2 antag 1µM
COc1ccccc1C(C(=O)c1ccccc1)c1ccc2ccccc2c1 (configuration not stated)	none (no result: TDP1 inh, ERG Ets-DNA blk)
Cc1cc2c(s1)c1cnn(Cc3cccc(F)c3)c(=O)c1n2C	none (no result: EPAC2 agonist, EPAC1 agonist, ERG Ets-DNA blk, EPAC1 antagonist, EPAC2 antag)
Cc1ccc(C)c(OCC(=O)Nc2cc(NC(=O)COc3cc(C)ccc3C)cc(C(=O)O)c2)c1	TDP1 inh 50.1µM, EPAC1 antagonist inconclusive
Cc1nnc(Sc2cc(NCCCO)c([N+](=O)[O-])c3nonc23)s1	EPAC1 antagonist 39.8µM
C/C(O)=C(/C#N)c1nc2ccccc2[nH]1	none
C/C(=N\NC(=O)c1cccc(F)c1)c1ccc(NC(=O)Cc2ccccc2)cc1	none
Cc1cccc(-n2c(-c3ccncc3)n[nH]c2=S)c1C	TDP1 inh 17.8µM
O=C(Nc1nc(Nc2cc(F)cc(F)c2)nc(NC2CCCC2)n1)OCc1ccccc1	none (no result: EPAC2 agonist, EPAC1 agonist, ERG Ets-DNA blk, EPAC1 antagonist, EPAC2 antag)
Cc1cccnc1NC(=O)CCc1nnc2ccc(NCc3ccco3)nn12	none (no result: TDP1 inh)
CCCN1CNc2c(c(=O)[nH]c(=S)n2CCc2ccc(Cl)cc2Cl)C1	none (no result: EPAC2 agonist, EPAC1 agonist, ERG Ets-DNA blk, EPAC1 antagonist, EPAC2 antag)
N[C@H](CSSC[C@@H](N)C(=O)O)C(=O)O	none (no result: EPAC2 agonist, EPAC1 agonist, ERG Ets-DNA blk, EPAC1 antagonist, EPAC2 antag)
CN(CC(=O)NC(=O)NCc1ccco1)Cc1nc2ccccc2c(=O)[nH]1	TDP1 inh 50µM
COc1cc(/C=C2\COC/C(=C\c3ccc(O)c(OC)c3)C2=O)ccc1O	EPAC1 antagonist 89.1µM
O=C1c2ccccc2C(=O)N1c1cccc(O)c1	none (no result: EPAC2 agonist, EPAC1 agonist, ERG Ets-DNA blk, EPAC1 antagonist, EPAC2 antag)
CCN(CC)c1ccc2cc(-c3nc(-c4ccc(OC)cc4)cs3)c(=O)oc2c1	ERG Ets-DNA blk inconclusive, EPAC2 antag 5.62µM (no result: TDP1 inh)
O=c1[nH]ncc2c3ccccc3n(Cc3cccc(Cl)c3)c12	EPAC2 agonist inconclusive, EPAC1 agonist 79µM
Cc1cc(=O)c2c(O)c3c(O)cc(O)c4c5c(O)cc(O)c6c(O)c7c(=O)cc(C)c8c1c2c(c34)c(c65)c78	none (no result: EPAC2 agonist, EPAC1 agonist, ERG Ets-DNA blk, EPAC1 antagonist, EPAC2 antag)
CCN(C)c1ccc(/C=N\n2nnnc2N)cc1	TDP1 inh 50.1µM
O=C1c2cc(Br)ccc2N(Cc2ccc(Br)cc2)S(=O)(=O)C1c1cc(Cl)c(Cl)cc1[N+](=O)[O-] (configuration not stated)	EPAC1 antagonist 56.2µM, EPAC2 antag 20µM
CC(CC(=O)Nc1ccc(Cl)c(S(=O)(=O)N2CCOCC2)c1)c1ccccc1 (configuration not stated)	EPAC1 agonist 22.4µM
O=C(O)c1cccc(NC(=S)NC(NC(=O)c2ccccc2[N+](=O)[O-])C(Cl)(Cl)Cl)c1 (configuration not stated)	none
Cc1nnc(NC(=O)CSC2=NN3CCCC(=O)N=C3S2)s1	none
CN(C)c1ccc(/C=C(\C#N)C(=O)Nc2nc3c(s2)CCN(Cc2ccccc2)C3)cc1	EPAC2 agonist 112µM, ERG Ets-DNA blk inconclusive
COCC(=O)NCc1ccc2c(c1)cc(C)n2C	ERG Ets-DNA blk inconclusive
COC(=O)c1sc(-c2ccc(C(C)(C)C)cc2)cc1NC(=O)c1ccccc1C(=O)O	EPAC1 antagonist 56µM
OC(c1ccccc1)(c1ccccc1)c1cnc2ccccn12	none (no result: EPAC2 agonist, EPAC1 agonist, ERG Ets-DNA blk, EPAC1 antagonist, EPAC2 antag)
COC(=O)c1ccccc1-c1c2ccc(=N)cc-2oc2cc(N)ccc12	EPAC1 antagonist 31.6µM, EPAC2 antag inconclusive
CN1c2ccccc2C(C)(C)C12C=Nc1c(cc(N3CCOCC3)c3ccccc13)O2 (configuration not stated)	EPAC1 antagonist 89µM
COc1ccc(OCCC(=O)OCC(=O)Nc2ccc(S(=O)(=O)N3CCOCC3)cc2)cc1	EPAC1 antagonist inconclusive
Cc1ccc(S(=O)(=O)NCc2ccc3c(c2)cc(C)n3C)cc1	ERG Ets-DNA blk 7.08µM
COc1ccc(C(=O)NCc2ccc3c(c2)cc(C)n3C)cc1	ERG Ets-DNA blk 31.6µM (no result: TDP1 inh)
Cc1ccccc1-n1c(-c2ccncc2)n[nH]c1=S	none (no result: TDP1 inh)
COCC(=O)Nc1ccc(S(=O)(=O)Nc2nccs2)cc1	none (no result: TDP1 inh)
c1c[nH]c(CNc2ncnc3ccc(-c4ccc5c(c4)OCO5)cc23)n1	none (no result: EPAC2 agonist, EPAC1 agonist, ERG Ets-DNA blk, EPAC1 antagonist, EPAC2 antag)
COc1cccc2c1C(=O)c1c(O)c3c(c(O)c1C2=O)CC(O)(C(=O)CO)CC3OC1CC(N(C)C)C(O)C(C)O1 (configuration not stated)	EPAC1 agonist inconclusive, ERG Ets-DNA blk inconclusive (no result: TDP1 inh)

Compound activity as filed in PubChem.
